Source: the supplement of paper PMC9844399
Counter-ions that a name gives are not always drawn. Values without a mark were called inactive.

System: HeLa
Assay: MALAT1 nuclear FISH intensity, robust Z-score vs DMSO; higher = more nuclear MALAT1 lncRNA, active = -3 or less
Conditions: 10 µM; 6 h
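Further: High-content confocal imaging of branched-DNA amplified FISH in 384-well plates, Hoechst-defined nuclei, score is well value minus plate DMSO median over DMSO robust SD, four wells per compound.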

| SMILES | MALAT1 nuclear FISH intensity |
| --- | --- |
| O=C(O)c1ccccc1Nc1cccc(C(F)(F)F)c1 [Flufenamic acid] | 0.0613 |
| CCCCCCCCCCCCCCCC(=O)C1=C(O)[C@@H](CO)OC1=O | -1.76 |
| CCC1(c2ccccc2)C(=O)NCNC1=O [Primidone] | 0.625 |
| CC(C)[C@@H]1NC(=O)[C@H](Cc2ccccc2)NC(=O)[C@@H](CC(=O)O)NC(=O)CNC(=O)[C@H](CCCN=C(N)N)NC1=O [Cyclo [Arg-Gly-Asp-D-Phe-Val]] | -1.55 |
| NC(N)=NCCNS(=O)(=O)c1cccc2cnccc12 | -2.02 |
| O=C(O)COCCN1CCN([C@H](c2ccccc2)c2ccc(Cl)cc2)CC1 [Levocetirizine Dihydrochloride] | -0.0578 |
| c1ccc2c(c1)CCCC2C1=NCCN1 (centres undefined) | -0.177 |
| CCCCCCCCc1ccc(CCC(N)(CO)CO)cc1 | -5.88 (active) |
| C[C@H]1O[C@H](O[C@H]2[C@H](O)[C@@H](O)[C@@H](O[C@H]3[C@H](O)[C@@H](O)C(O)O[C@@H]3CO)O[C@@H]2CO)[C@H](O)[C@@H](O)[C@@H]1N[C@H]1C=C(CO)[C@@H](O)[C@H](O)[C@H]1O (some centres undefined) [Acarbose] | -1.04 |
| N#Cc1ccc(C(c2ccc(C#N)cc2)n2cncn2)cc1 [Letrozole] | -0.538 |
| CC1=C(/C=C/C(C)=C/C=C/C(C)=C\C(=O)O)C(C)(C)CCC1 [13-cis retinoic acid] | -0.46 |
| C[C@H]1C[C@@H]2[C@H]([C@@H](O)C[C@@]3(C)[C@H]2CC[C@]3(O)C(=O)CO)[C@@]2(C)C=CC(=O)C=C12 [Methylprednisolone] | 2.03 |
| N[C@H]1C(O)O[C@H](CO)[C@@H](O)[C@@H]1O (some centres undefined) [Glucosamine HCl] | -0.415 |
| CC1CNc2c(cccc2S(=O)(=O)N[C@@H](CCCNC(=N)N)C(=O)N2CC[C@@H](C)C[C@@H]2C(=O)O)C1 (some centres undefined) [Argatroban] | -1.05 |
| CN1CC[C@@H](NC(=O)Nc2ccc(C#N)cc2)C[C@@H]1c1nc2ccccc2[nH]1 | -0.295 |
| Cc1cc(C(=O)NNCc2ccccc2)no1 [Isocarboxazid] | -0.791 |
| CCN(CC)CC#CCOC(=O)C(O)(c1ccccc1)C1CCCCC1 (centres undefined) [Oxybutynin Chloride] | -0.438 |
| CC[C@H](C)C(=O)O[C@H]1C[C@@H](C)C=C2C=C[C@H](C)[C@H](CC[C@@H](O)C[C@@H](O)CC(=O)O)[C@H]21 [Lovastatin Sodium Salt] | -0.314 |
| COc1cc(CNC(=O)CCCC/C=C/C(C)C)ccc1O [E-Capsaicin] | -1.63 |
| O=C(O)c1ccccc1Nc1ccccc1 [N-Phenylanthranilic acid] | 1.66 |

| SMILES | MALAT1 nuclear FISH intensity |
| --- | --- |
| O=C1NC(=O)C(c2ccccc2)(c2ccccc2)N1 [Phenytoin] | 0.723 |
| O=C(NOCC1CC1)c1ccc(F)c(F)c1Nc1ccc(I)cc1Cl | -0.161 |
| O=NN(CCCl)C(=O)NC1CCCCC1 [Lomustine] | -0.711 |
| COc1cc(/C=C/C(=O)CC(=O)/C=C/c2ccc(O)c(OC)c2)ccc1O [Curcumin] | 0.507 |
| Cc1cc(-c2ncc(CC(=O)Nc3ccc(-c4cnccn4)cn3)cc2C)ccn1 | 0.012 |
| COC(C)(C)CCCC(C)C/C=C/C(C)=C/C(=O)O (centres undefined) [Methoprene acid] | 0.292 |
| CC(C)NCC(O)c1ccc(NS(C)(=O)=O)cc1 (centres undefined) | -1.02 |
| C#C[C@]1(O)CC[C@H]2[C@@H]3CCC4=Cc5oncc5C[C@]4(C)[C@H]3CC[C@@]21C [Danazol] | 0.553 |
| Nc1c(CC(=O)O)cccc1C(=O)c1ccc(Br)cc1 [Bromfenac] | -1.47 |
| CCOC(=O)[C@H](CCc1ccccc1)N[C@@H](C)C(=O)N1Cc2cc(OC)c(OC)cc2C[C@H]1C(=O)O | 0.383 |
| COC(=O)C1=C(C)NC(C)=C(C(=O)OC(C)C)C1c1cccc2nonc12 (centres undefined) [Isradipine] | 0.295 |
| Cc1nccn1CC1CCc2c(c3ccccc3n2C)C1=O (centres undefined) [Ondansetron] | -0.471 |
| Nc1ccc2c3c(cccc13)C(=O)NC2=O [4-Amino-1,8-naphthalimide] | -1.23 |
| O=S(=O)(O)CCS [Mesna] | 0.508 |
| CCOC(=O)c1ncn2c1CN(C)C(=O)c1cc(F)ccc1-2 [Flumazenil] | 1.22 |
| C=C(c1ccc(C(=O)O)cc1)c1cc2c(cc1C)C(C)(C)CCC2(C)C [Bexarotene] | -1.19 |
| Nc1ccc(O)c(C(=O)O)c1 [Mesalamine (5-Aminosalicylic Acid)] | 0.788 |
| Oc1c(Cl)cc(Cl)c(Cl)c1Cc1c(O)c(Cl)cc(Cl)c1Cl [Hexachlorophene] | 0.867 |
| Clc1ccc(COC(Cn2ccnc2)c2ccc(Cl)cc2Cl)cc1 (centres undefined) [Econazole nitrate] | -1.3 |
